Shiga toxin inh – A qHTS for Small Molecule Inhibitors of Shiga Toxin. 9.2% of 290,000 active. inhibition, % at 38.7 µM. Vero cells, Shiga toxin protein synthesis inhibition reporter; in the data active = inhibition mostly above about 28%, no sharp cut-off; inactive = mostly below about 43%; also: 0% is about no effect
Pf growth 96h – Primary qHTS for delayed death inhibitors of the malarial parasite plastid, 96 hour incubation; P. falciparum luciferase reporter growth, 96 h; Potency, µM (doses to about 28.7 µM), inactives show at the top dose activity change, negative = inhibition, actives largely listed as inhibitors; 6.9% of 320,000 active; also: potency is read from the fitted curve at half-maximal effect; % is scaled to controls: 0 for no effect and ±100 for the full control effect
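Compounds incubated with erythrocytes infected by luciferase-expressing P. falciparum (2% hematocrit, 0.05% parasitemia final) for 96 hours, 37 C in 5% CO2. Growth inhibition scored as decreased luciferase luminescence.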
Pf growth 48h – Primary qHTS for delayed death inhibitors of the malarial parasite plastid, 48 hour incubation. P. falciparum luciferase growth in erythrocytes, 48 h. 5.9% of 310,000 active. Potency, µM (highest dose often 28.7 µM), for inactives: at the top dose activity change, negative = inhibition, most hits filed as inhibitors; also: potency is read from the fitted curve at half-maximal effect; % is scaled to controls: 0 for no effect and ±100 for the full control effect
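First compound was added to culture medium, then infected red cells at 0.1% parasitemia and 2% hematocrit (final). After incubation at 37 C under 5% CO2, luciferase detection reagent was dispensed and light output recorded.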
CHX counter – Cycloheximide Counterscreen for Small Molecule Inhibitors of Shiga Toxin. max response, %. cell reporter, cycloheximide protein synthesis inhibition counterscreen. 12% of 300,000 active; in the data active = max response mostly above about 13%, no sharp cut-off; inactive = mostly below about 14%; also: read at 38.3 µM for the half of the compounds with a filed dose; 0% is about no effect
Active calls of the source: *. Only some compounds are listed: those with a hit (about 21% of all), similar ones and a draw of the others. Unless noted, calls follow the shape of the dose curve; as a rule, active = well fitted inhibition curve with a large enough effect; inconclusive = small, poorly fitted or top-dose-only effect, or another doubt; inactive = no such curve, though single readings can be large or run the other way.

Results for O=C(NCc1ccccc1)c1c[nH]c2cc3c(cc2c1=O)OCCO3 ?
Shiga toxin inh: 30.2*; Pf growth 96h: -26.3%; Pf growth 48h: 10.7%; CHX counter: 36.8*

Results for CCOC(=O)[C@H]1[C@H]2COc3ccccc3[C@@H]2N2C(=O)c3cc(Br)ccc3NC(=O)[C@@]12C ?
Pf growth 96h: 6.57µM*; Pf growth 48h: 4.15µM*

How did Cc1ccccc1C(=O)Nc1ccnn1C1CCN(C(=O)C2CCOC2)CC1 (configuration not stated) do in these assays?
Shiga toxin inh: -4.8; Pf growth 96h: 210.9%; Pf growth 48h: -16.2%; CHX counter: -1.4

What do the screens show for `COc1ccc(/C=C2\SC(=Nc3ccccc3)NC2=O)cc1`?
Shiga toxin inh: -5.2; Pf growth 96h: inconclusive; Pf growth 48h: inconclusive; CHX counter: -3.1

Results for C=CCNC(=O)NC(=O)COC(=O)/C=C/c1cccc([N+](=O)[O-])c1 ?
Shiga toxin inh: 14.5; Pf growth 96h: 4.8%; Pf growth 48h: 16.5%; CHX counter: 7.6

How did Cc1onc(-c2ccccc2)c1-c1ccnn1S(=O)(=O)c1ccc(Cl)cc1 do in these assays?
Shiga toxin inh: 88.3*; Pf growth 96h: 3.29µM*; Pf growth 48h: inconclusive; CHX counter: 44.1*

Results for CCC(=O)Nc1ccc(-c2cc3ccccc3oc2=O)cc1 ?
Shiga toxin inh: 107.4*; Pf growth 96h: 15.9%; Pf growth 48h: 43.9%; CHX counter: 37.6*

How did CCOC(=O)C1OC1C(=O)N[C@@H](CC(C)C)C(=O)NCCC(C)C (some centres not stated) do in these assays?
Shiga toxin inh: -1.6; CHX counter: -4.9

What do the screens show for `O=C(/C=C/c1cccs1)Nc1ccc(N2CCOCC2)c(S(=O)(=O)Nc2ccccc2Cl)c1`?
Shiga toxin inh: 61.2*; Pf growth 96h: inconclusive; Pf growth 48h: inconclusive; CHX counter: 20.5*

What do the screens show for `Cn1c(=O)c2c(nc(NCc3ccc4c(c3)OCO4)n2Cc2ccccc2Cl)n(C)c1=O`?
Shiga toxin inh: 9.6; Pf growth 96h: 17.4%; Pf growth 48h: 2.0%; CHX counter: -1.8

How did COc1ccc(-c2cccc(C3CC=CC4C3C(=O)N(Cc3ccccc3)C4c3ccc(C(F)(F)F)cc3)c2)cc1 (configuration not stated) do in these assays?
Shiga toxin inh: -5.0; Pf growth 96h: 7.38µM*; Pf growth 48h: 6.57µM*; CHX counter: 0.5

How did O=c1ncn(-c2cccc(F)c2)c2ncccc12 do in these assays?
Shiga toxin inh: 2.7; Pf growth 48h: 15.4%; CHX counter: 14.1*

Results for CSc1nnc(N2C(=O)C(O)=C(C(=O)c3ccco3)C2c2cccc(Cl)c2)s1 (configuration not stated) ?
Shiga toxin inh: 22.1; Pf growth 96h: 5.7%; Pf growth 48h: 1.3%; CHX counter: 34.3*

Results for CCC(Oc1ccccc1)C(=O)OCC(=O)Nc1sccc1C(N)=O (configuration not stated) ?
Pf growth 96h: 13.8%; Pf growth 48h: 8.3%

How did OCCNc1nc(-c2ccccc2)nc2ccccc12 do in these assays?
Shiga toxin inh: 14.4; Pf growth 96h: -14.6%; Pf growth 48h: 9.4%; CHX counter: 1.3

What do the screens show for `COc1ccc(NC(=O)CSc2nc3n[nH]c(C)c3c(=N)n2-c2ccc(Cl)c(C)c2)cc1OC`?
Shiga toxin inh: -4.1; Pf growth 96h: inconclusive; Pf growth 48h: inconclusive; CHX counter: -3.3

How did Cc1ccc2c(c1)N(CC(=O)N1CCCCCC1)C(=O)C(C)O2 (configuration not stated) do in these assays?
Shiga toxin inh: -4.2; Pf growth 96h: 29.0%; Pf growth 48h: 11.2%; CHX counter: 0.4

Results for Cn1c(=O)n(Cc2ccc(F)cc2)c(=O)c2c1nc1n2CCCN1Cc1ccccc1 ?
Shiga toxin inh: -0.4; Pf growth 96h: 1.31µM*; Pf growth 48h: 2.08µM*; CHX counter: -3.1

Results for COc1ccc(N(CC(=O)N2CC=C(c3ccccc3)CC2)S(=O)(=O)c2c(C)noc2C)cc1 ?
Shiga toxin inh: -4.9; Pf growth 96h: 3.7µM*; CHX counter: -5.3

Results for CCOc1ccc(-n2c(SCC(=O)Nc3ccc(C(=O)O)cc3)nc3ccccc3c2=O)cc1 ?
Shiga toxin inh: -4.7; Pf growth 96h: -2.0%; Pf growth 48h: 30.7%; CHX counter: -0.9

Results for c1ccc(-c2onc3c2CCCC3)cc1 ?
Shiga toxin inh: 70.6*; Pf growth 48h: 13.2%; CHX counter: 16.2*

Results for CN(C)CCn1nnnc1SCC1=C(C(=O)O)N2C(=O)[C@@H](NC(=O)Cc3csc(N)n3)[C@H]2SC1 ?
Pf growth 96h: 13.4%; Pf growth 48h: 11.3%

Results for CC(C)(C)c1ccc(OCC(=O)NCc2ccco2)c(Br)c1 ?
Shiga toxin inh: 57.7; Pf growth 96h: 1.7%; Pf growth 48h: 24.9%; CHX counter: 29.5*

How did Cc1ccc(N2C(=O)C3C4CC(=O)C(c5ccccc54)C3C2=O)cc1C (configuration not stated) do in these assays?
Shiga toxin inh: -3.0; Pf growth 96h: 433.9%; Pf growth 48h: 10.9%; CHX counter: 4.9

How did CC(=O)c1cccc(Nc2nc(-c3cccnc3)cs2)c1 do in these assays?
Shiga toxin inh: 58.2*; Pf growth 96h: inconclusive; Pf growth 48h: 37.5%; CHX counter: 50.6*

What do the screens show for `Cc1ccc2oc(-c3cccc(N)c3)nc2c1`?
Shiga toxin inh: 57.9*; Pf growth 96h: -15.0%; Pf growth 48h: inactive; CHX counter: 25.5*

How did COc1ccc(OCCC(=O)N2CCOCC2)cc1 do in these assays?
Shiga toxin inh: 33.7; Pf growth 96h: 207.7%; Pf growth 48h: 25.5%; CHX counter: 7.7

Results for C/C(CC(=O)Nc1cc(Cl)ccc1C)=N\NC(=O)C(=O)N1CCCC1 ?
Shiga toxin inh: 17.6; Pf growth 96h: 13.9%; Pf growth 48h: -8.6%; CHX counter: 17.1*

Results for O=C(CN1C(=O)S/C(=C\c2cccs2)C1=O)Nc1ccc(O)c(C(=O)O)c1 ?
Shiga toxin inh: 6.6; Pf growth 96h: 10.4µM*; Pf growth 48h: -11.8%; CHX counter: -3.4

How did CCOc1ccc(/C=C/C(=O)Nc2ccccc2C(F)(F)F)cc1 do in these assays?
Shiga toxin inh: 37.7*; Pf growth 96h: -23.5%; Pf growth 48h: 46.7%; CHX counter: 36.0*

What do the screens show for `Cc1cccc[n+]1CCCCCCCCCC[n+]1ccccc1C`?
Shiga toxin inh: -16.5; Pf growth 96h: -14.6%; Pf growth 48h: inconclusive; CHX counter: -0.8

Screens (PubChem BioAssay)
